Test [1] is described as follows: qHTS assay for small molecule agonists of the p53 signaling pathway (AID 651631; calls by dose curve; also: nearly all actives have a fitted effect of over 15% in size; also: potency is read from the fitted curve at half-maximal effect). Put shortly:
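HCT-116 p53RE-bla reporter line, 16 h compound treatment at 37 °C, then fluorescence after 2 h with B/G FRET substrate.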

Test [2] is described as follows: qHTS assay for small molecules that induce genotoxicity in human embryonic kidney cells expressing luciferase-tagged ATAD5 (AID 651632). Also: nearly all actives have a fitted effect of over 15% in size. Put shortly: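 HEK293T cells carrying luciferase-tagged ATAD5 were given compound or DMSO vehicle and incubated 16 hr at 37C, 5% CO2. Luciferase activity was read after 30 min at room temperature with Amplite; a rise signals genotoxic stress.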

Test [3] in a line: qHTS assay for small molecule agonists of the p53 signaling pathway - cell viability (AID 651633; calls by dose curve; also: nearly all actives have a fitted effect of over 30% in size; also: potency is read from the fitted curve at half-maximal effect). A digest of the protocol:
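p53RE-bla cells were treated with compound for 16 hours at 37 C. Cytotoxicity was then measured as CellTiter-Glo luminescence after 30 min at room temperature.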

Test [4] is described as follows: qHTS assay for small molecules that induce genotoxicity in human embryonic kidney cells expressing luciferase-tagged ATAD5 - cell viability (AID 651634; calls by dose curve; also: nearly all actives have a fitted effect of over 25% in size). A digest of the protocol:
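HEK293T cells carrying luciferase-tagged ATAD5, 2,000 cells/well, exposed to compound for 15.5 hr at 37C. Viability read as live-cell protease activity by CellTiter-Fluor fluorescence after 30 min at 37C.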

The nature of test [5]: qHTS assay for small molecule disruptors of the mitochondrial membrane potential - cell viability (AID 720634; calls by dose curve;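 also: human HepG2 liver cancer cells; series mostly up to about 83 µM; nearly all actives have a fitted effect of over 20% in size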). Put shortly: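 HepG2 cells, 2,000 per well, attached overnight, then treated 1 hr at 37 C, 5% CO2. Viability read as ATP by CellTiter-Glo luminescence after 30 min at room temperature. Read in the same wells as the m-MPI membrane-potential dye assay.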
The nature of test [6]: qHTS assay to test for compound auto fluorescence at 590 nm (red) in HepG2 cells (AID 720674). A digest of the protocol:
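HepG2 cells, 2,000 per well in MEM with 10% FBS, attached overnight at 37 C, then got 23 nL compound or DMSO. After 1 hr at 37 C, 5% CO2, red fluorescence was read at 540/590 nm against Rose Bengal sodium as reference.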

Test [7] can be described thus: qHTS assay to test for compound auto fluorescence at 535 nm (green) in HepG2 cells (AID 720675).
The nature of test [8]: qHTS assay to test for compound auto fluorescence at 460 nm (blue) in HEK293 cells (AID 720678). Put shortly: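 Blue read-out at excitation 405 nm and emission 460 nm follows overnight compound exposure of HEK293 cells at 37C in 5% CO2. Activity is given as auto fluorescence equivalency to triamterene.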
The nature of test [9]: qHTS assay to test for compound auto fluorescence at 590 nm (red) in HEK293 cells (AID 720679). A digest of the protocol:
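Red channel, Ex/Em 540/590nm; signal expressed as equivalency to Rose Bengal sodium. HEK293, 2,000 cells/well, 10% dialyzed FBS; 23 nL compound pinned after 4-5 hr attachment; overnight 37C/5% CO2 before reading.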

Test [10] can be described thus: qHTS assay for small molecule disruptors of the mitochondrial membrane potential (AID 720635). Also: potency is read from the fitted curve at half-maximal effect. Put shortly:
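HepG2 cells exposed to compound 1 hr at 37C, then Mito-MPS dye 30 min. Ratio read of aggregate (540/590 nm) versus monomer (490/535 nm) fluorescence.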

Data on 25 compounds can be found in PubChem BioAssay (Tox21).

Where “and” joins values, the source holds several entries; their conditions need not be identical. Identical values can stand only once. Inconclusive results are not listed. Calls of active or inactive are those of the source. Unless noted, calls follow the shape of the dose curve; as a rule, active = well fitted curve in the direction sought with a large enough effect in the repeat runs; inconclusive = weak or mixed curves; inactive = no such curve, though single readings can be large; an effect the other way counts as inactive or inconclusive.

As to `O=C(O)CCCC(=O)O`, the Potency result in test [1], in test [2], in [3], in test [4], in test [5] and in test [6] was “inactive” throughout. Besides, the Potency entry in test [7] and in test [9] was “inactive” in each case. Moreover, the outcome in test [8] was inactive.

On to `C=C[Si](OCCOC)(OCCOC)OCCOC`, for which the Potency entry in test [1], in test [2], in test [3], in test [4], in test [5] and in test [6] was “inactive” throughout. For the same compound, the Potency result in test [7] and in test [9] was “inactive” each time. Further, the result in [8] was inactive.

As for `COCCOCCOCCO`, the Potency result in [1], in test [2], in test [3], in test [4], in [6] and in test [7] was “inactive” each time. In addition, the Potency result in test [9] is “inactive”. Further, in test [8], the result was inactive.

For the compound `CC(C)=CCO`, the Potency entry in [1], in test [2], in test [3], in [4], in [5] and in [6] was “inactive” in each case. Also, the Potency entry in [7] and in test [9] was “inactive” in each case. Also, the compound was classed as inactive in [8].

Turning to `IC(I)I`, the Potency entry in [1], in [2], in [3], in test [4], in [6] and in test [7] was “inactive” throughout. For the same compound, the Potency entry in [9] is “inactive”. In test [8], the outcome was inactive.

On to `Brc1nc2ccccc2s1`, for which the Potency entry in test [1], in test [2], in test [3], in test [4], in [5] and in test [6] was “inactive” in each case. For the same compound, the Potency entry in [7] and in test [9] was “inactive” each time. Also, the outcome in test [8] was inactive.

As to `CC/C(=C(/CC)c1ccc(O)cc1)c1ccc(O)cc1`, the Potency is 9.44 µM (active) and 13.6 µM (active) and 15.4 µM (active) in test [1]; 60.6 µM (active) in test [3]; 7.5 µM (active) and 6.06 µM (active) and 10.9 µM (active) in [10]. For the same compound, the Potency entry in [4], in test [5], in [6], in [7] and in test [9] was “inactive” in each case. Moreover, the result in test [8] was inactive.

As for `CCCOCCO`, the Potency result in [1], in test [2], in test [3], in [4], in [5] and in [6] was “inactive” in each case. For the same compound, the Potency entry in test [7] and in [9] was “inactive” each time. Moreover, the call in test [8] was inactive.

As to `c1ccc2ncccc2c1`, the Potency entry in [1], in [2], in [3], in test [4], in [5] and in [6] was “inactive” throughout. Also, the Potency entry in [7] and in test [9] was “inactive” throughout. Also, the outcome in test [8] was inactive.

Turning to `COc1cc([C@H]2Oc3cc([C@H]4Oc5cc(O)cc(O)c5C(=O)[C@@H]4O)ccc3O[C@@H]2CO)ccc1O`, the Potency result in test [1], in [2], in [3], in test [4], in test [6] and in test [7] was “inactive” in each case. Besides, in test [9], the Potency result is “inactive”. The Potency in test [10] was 29.8 µM (active) and 21.6 µM (active). Also, the compound was classed as inactive in test [8].

For `C[C@]12CC[C@@H]3c4ccc(O)cc4CC[C@H]3[C@@H]1CC[C@@H]2O`, in test [1], the Potency is 13.3 µM (active) and 19.3 µM (active) and 9.69 µM (active). The Potency entry in test [2], in test [3], in test [5], in test [6], in test [7] and in test [9] was “inactive” throughout. Further, in test [8], the call was inactive.

For `C=CN1CCCC1=O`, the Potency entry in test [1], in [2], in [3], in test [4], in test [5] and in test [6] was “inactive” in each case. Also, the Potency entry in [7] and in test [9] was “inactive” each time. Further, in [8], the result was inactive.

For the compound `CC1(C)OC(=O)NC1=O`, the Potency result in test [1], in test [2], in test [3], in [4], in test [5] and in test [6] was “inactive” each time. Besides, the Potency result in [7] and in [9] was “inactive” throughout. Also, in test [8], the outcome was inactive.

Consider `CC(=O)Oc1ccc(C(c2ccc(OC(C)=O)cc2)c2ccccn2)cc1`, for which the Potency in [1] is 944 nM (active) and 271 nM (active); in test [3] it was 668 nM (active) and 483 nM (active). Also, the Potency entry in test [2], in test [4], in [5], in test [6], in test [7] and in test [9] was “inactive” each time. The result in test [8] was inactive.

On to `CCc1cccc2c3c([nH]c12)C(CC)(CC(=O)O)OCC3` (stereo not given), for which the Potency entry in test [1], in test [2], in [3], in test [4], in test [5] and in [6] was “inactive” throughout. For the same compound, the Potency entry in [7] and in test [9] was “inactive” in each case. In [8], the compound was classed as inactive.

For `c1ccc2c(c1)[nH]c1ccccc12`, the Potency result in test [1], in [2], in test [3], in [4], in [6] and in test [7] was “inactive” each time. For the same compound, the Potency result in [9] is “inactive”. In addition, the compound was classed as inactive in test [8].

Take `Nc1cc([N+](=O)[O-])ccc1C(=O)O`: the Potency entry in [1], in [2], in [3], in test [4], in test [5] and in [6] was “inactive” throughout. Moreover, the Potency result in test [7] and in test [9] was “inactive” each time. Moreover, the outcome in test [8] was inactive.

Consider `C/C=C/C(=O)N(CC)c1ccccc1C`, for which the Potency entry in test [1], in test [2], in [3], in test [4], in [5] and in [6] was “inactive” each time. The Potency result in test [7] and in [9] was “inactive” throughout. Also, the outcome in [8] was inactive.

For `Cc1ccc(C)c(O)c1`, the Potency result in test [1], in test [2], in test [3], in test [4], in [5] and in test [6] was “inactive” each time. Also, the Potency entry in test [7] and in [9] was “inactive” each time. Also, the compound was called inactive in [8].

As for `CC(=O)[C@@]1(O)CC[C@H]2[C@@H]3C[C@H](C)C4=CC(=O)C=C[C@]4(C)[C@@]3(F)[C@@H](O)C[C@@]21C`, the Potency entry in test [1], in test [2], in test [3], in test [4], in test [5] and in test [6] was “inactive” throughout. Further, the Potency entry in test [7] and in test [9] was “inactive” in each case. Also, in test [8], the compound was called inactive.

Consider `COC(=O)c1ccc(C)cc1`, for which the Potency entry in test [1], in test [2], in test [3], in test [4], in test [5] and in [6] was “inactive” each time. Moreover, the Potency entry in test [7] and in test [9] was “inactive” each time. Besides, the call in [8] was inactive.

Take `O=C(O)c1cc(=O)[nH]c(=O)[nH]1`: the Potency result in test [1], in [2], in [3], in test [4], in test [5] and in test [6] was “inactive” in each case. For the same compound, the Potency entry in test [7] and in test [9] was “inactive” each time. Moreover, the outcome in test [8] was inactive.

As for `C=CCNCC=C`, the Potency result in test [1], in test [2], in [3], in [4], in [6] and in test [7] was “inactive” throughout. Also, the Potency result in test [9] was “inactive”. Moreover, the compound was classed as inactive in test [8].

Take `C1COCCN1`: the Potency result in test [1], in [2], in test [3], in test [4], in [5] and in test [6] was “inactive” each time. Also, the Potency result in test [7] and in [9] was “inactive” each time. Besides, the compound was called inactive in test [8].

On to `CCC(Cc1c(I)cc(I)c(N)c1I)C(=O)O` (stereo not given), for which the Potency result in test [1], in test [2], in test [3], in test [4], in test [5] and in test [6] was “inactive” throughout. Besides, the Potency result in test [7] and in test [9] was “inactive” throughout. Besides, the outcome in test [8] was inactive.
